Screening data from PubChem BioAssay.
697 NFkB inh – lowers PMA/ionomycin-induced NF-kB signal in 697 B cells; 330,000 compounds, 0.33% hits; 697 B-cell NF-kB luciferase reporter, 16 h; inhibition, % at 4 µM; in the data active = inhibition above about 35%
H9c2 protect – myocardial damage modulation in H9c2 cells | 360,000 compounds, 0.63% hits | H9c2 cardiomyocytes, H2O2 injury protection, ATPLite, 2 h | protection from H2O2 cell death, % at 20 µM;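 active = compounds giving at least 50% protection of heart cells from peroxide-induced death in the single-dose screen, raw or plate-pattern-corrected value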;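 also: 0% = DMSO wells with peroxide and 100% = DMSO wells without peroxide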
NR2F2 inh – blocks human COUP-TFII nuclear receptor; P24468; HEK293T NGFI-A luciferase reporter, luminescence; inhibition, % at 8.6 µM; 370,000 compounds, 0.7% hits;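 active = inhibition above a per-plate cutoff, mean inhibition of test wells between control levels plus 3 SD, cut at about 38% in these data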;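 also: cells cotransfected with COUP-TFII expression vector driving the NGFI-A reporter; 0% = median of COUP-TF2 test wells and 100% = reporter-only cells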
Target sequence (P24468 whole entry, looked up): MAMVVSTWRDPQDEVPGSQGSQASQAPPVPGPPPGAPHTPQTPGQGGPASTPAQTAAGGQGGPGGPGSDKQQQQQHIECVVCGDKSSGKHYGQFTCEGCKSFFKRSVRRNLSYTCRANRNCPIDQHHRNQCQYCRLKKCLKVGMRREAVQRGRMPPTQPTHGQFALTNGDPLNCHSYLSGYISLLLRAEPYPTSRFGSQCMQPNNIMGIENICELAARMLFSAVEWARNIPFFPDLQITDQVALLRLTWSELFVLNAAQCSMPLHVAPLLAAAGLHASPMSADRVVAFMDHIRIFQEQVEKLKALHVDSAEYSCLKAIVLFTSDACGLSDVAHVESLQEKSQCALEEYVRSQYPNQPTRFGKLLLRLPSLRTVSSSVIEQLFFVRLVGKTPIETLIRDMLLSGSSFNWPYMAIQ
TAG inh – inhibitors of triacylglycerol accumulation | 230,000 compounds, 0.66% hits | H9c2 cells, Nile Red lipid (TAG) fluorescence; cells loaded with 200 µM oleic acid | AID 651582 | inhibition, % at 12.5 µM;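 active = pattern-corrected inhibition of lipid staining of at least 50% with the nuclear-stain viability signal not falling by more than 50%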;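 also: 0% = DMSO wells and 100% = triacsin C control wells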
Gli-Sufu antag – blocks Gli-Sufu signaling in a luciferase reporter; inhibition, % at 5 µM; AID 588413; Sufu-KO-LIGHT fibroblasts, Gli luciferase reporter luminescence; 340,000 compounds, 0.74% hits;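 active = inhibition above about 55%, limit read from the data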;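 also: 0% = DMSO-treated cells and 100% = wells with medium but no cells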
Jurkat NFkB inh – inhibitors of the PMA/ionomycin-induced NF-kB reporter in Jurkat cells. PMA/ionomycin-induced NF-kB luciferase reporter, luminescence. inhibition, % at 4 µM. 330,000 compounds, 0.53% hits. AID 435003; in the data active = inhibition above about 50%
Gal4-VP16 ctr – VP16 inhibition counter-screen for COUP-TFII; shares compounds with NR2F2 inh; HEK293 Gal4-VP16 luciferase reporter, luminescence; inhibition, % at 8.5 µM; 2,500 compounds, 25% hits; in the data active = inhibition above about 13%
COUP-TFII conf – confirmation of human COUP-TFII (NR2F2) inhibitors. shares compounds with NR2F2 inh. 2,500 compounds, 45% hits. HEK293 NGFI-A luciferase reporter, luminescence. inhibition, % at 8.5 µM;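 active = mean inhibition over three repeats above a set limit taken from the earlier primary screen, cut at about 38% in these data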;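 also: 100% = cells given the luciferase reporter alone without the COUP-TF2 vector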
* hit, by the source's call; · = no result shown. Most compounds without a hit are left out; they make up all but 2.6% or so of the library.

SMILES | 697 NFkB inh | H9c2 protect | NR2F2 inh | TAG inh | Gli-Sufu antag | Jurkat NFkB inh | Gal4-VP16 ctr | COUP-TFII conf
CN1C(=O)C[C@@](C#N)(C(=O)NCC(F)(F)F)[C@H]1c1ccccc1 | · | · | -1 | · | · | · | · | ·
Cc1ccc(C(=O)Nc2ncc([N+](=O)[O-])s2)cc1 | · | -16 | 63* | · | 60* | · | -16 | 6
O=C(Cc1ccccc1)Nc1nc(=O)c2ccccc2s1 | 8 | 32 | -14 | -1 | -23 | -2 | · | ·
Cc1cc2nc(C3CCCN(C(=S)Nc4ccccc4C)C3)[nH]c2cc1C (stereo not drawn) | -7 | -5 | 45* | · | -2 | 8 | -34 | -7
CCOC(=O)[C@@]12CCC3=C1N(CCC3)C(=O)[C@H](CC(=O)NCc1ccc(OC)c(OC)c1)C2 | · | · | -8 | · | · | · | · | ·
COc1cc(C(=O)NCC(=O)N/N=C/c2ccc(-c3ccc([N+](=O)[O-])cc3)o2)cc(OC)c1OC | 30 | 22 | 17 | · | -7 | 23 | · | ·
Cc1ccccc1CCNC(=O)c1ccc(Cl)c(S(=O)(=O)N2CC(C)OC(C)C2)c1 (stereo not drawn) | -29 | -12 | 67* | -1 | 14 | 25 | 1 | 34
Cc1ccc(C(=O)NC(=S)N2CCN(C)CC2)cc1 | -16 | 2 | -35 | · | -2 | 4 | · | ·
Cc1nc(N2CCN(Cc3ccc4c(c3)OCO4)CC2)c2oc3ccccc3c2n1 | · | -10 | 83* | -15 | -9 | · | -5 | 9
Cc1ccc(C)c(C(=O)OCC(=O)Nc2cccc(S(=O)(=O)N3CCCCC3)c2)c1 | -24 | -24 | 43* | -14 | · | 1 | 3 | 30
Cc1ccc(C)c(OCCn2cc(C(=O)O)c3ccccc32)c1 | 9 | -8 | 8 | · | 0 | 6 | · | ·
COc1ccc(CC(=O)Nc2cccc(SC)c2)cc1OC | · | -25 | 41* | -21 | 14 | · | 17* | 38*
Cc1ccc(Cl)cc1N1CCN(C(=O)CCS(=O)(=O)c2ccc3c(c2)NC(=O)CO3)CC1 | -24 | -4 | 54* | · | 24 | 19 | -3 | 24
COc1cc(-c2coc3c(C(=O)NCc4ccc(OC)c(OC)c4)cccc23)ccc1O | · | -13 | 67* | 6 | · | · | 0 | 63*
O=C(COC(=O)c1cc(S(=O)(=O)N2CCOCC2)ccc1F)NCc1ccc2c(c1)OCO2 | 4 | 0 | 47* | -7 | -1 | 9 | -8 | -8
NC(=O)CSc1nnc(-c2ccccn2)n1Cc1ccco1 | -14 | 4 | 13 | 8 | 2 | -9 | · | ·
Cc1cc(C)cc(OCC(O)CN2CCC(CN3C(=O)c4cccc5cccc(c45)C3=O)CC2)c1 (stereo not drawn) | -47 | -18 | 73* | -1 | 4 | 32 | 7 | 40*
Cc1cc(N2CCN(C(=O)Oc3ccc([N+](=O)[O-])cc3)CC2)c2ccccc2n1 | · | · | 43* | · | · | · | 1 | 20
COc1ccc(Cc2noc(CN3CCN(Cc4cccc(Cl)c4)CC3)n2)cc1OC | 0 | -10 | 19 | -26 | 26 | 26 | · | ·
Cc1ccc(CN2CCCCC(NC(=O)c3ccc(COc4ccccc4)cc3)C2=O)cc1 (stereo not drawn) | · | · | 51* | · | · | · | -10 | 23
COC(=O)[C@]12C[C@H](CC(=O)N3CCN(C(=O)c4ccco4)CC3)C(=O)N(CCc3ccc(OC)c(OC)c3)C1=C[C@H](C(C)(C)C)O[C@@H]2C | · | · | 3 | · | · | · | · | ·
COc1ccc(-c2cc(C(=O)Nc3nc4c(C)cccc4s3)c3ccccc3n2)cc1OC | 2 | 14 | 6 | · | 4 | -16 | · | ·
CCCCCCn1cc(CN2CC=CS2(=O)=O)nn1 | · | · | 0 | · | · | · | · | ·
Cc1ccc2c(c1)c(/C=C/c1cc[n+](C)cc1)c(C)n2C | -3 | -18 | 54* | · | 57* | 46 | 10 | 31
Cc1cc(C)nc(N2CCN(C(=O)CSc3nc4ccccc4nc3N3CC(C)OC(C)C3)CC2)n1 (stereo not drawn) | · | · | -2 | · | · | · | · | ·
SMILES | 697 NFkB inh | H9c2 protect | NR2F2 inh | TAG inh | Gli-Sufu antag | Jurkat NFkB inh | Gal4-VP16 ctr | COUP-TFII conf
O=C(N/N=C/c1sc(N2CCOCC2)nc1-c1ccccc1)c1cccc(S(=O)(=O)N2CCOCC2)c1 | -4 | 54* | 54* | 7 | 0 | 11 | 0 | 50*
Cc1c(C(=O)N2CCC(C)CC2)oc2ccc3c(c12)C(O)CC1(CCCCC1)O3 (stereo not drawn) | -113 | -9 | 38* | · | 11 | 11 | -4 | 5
Cc1nn(-c2ccccc2)c(C)c1C(=O)OC(C)C(=O)NC1CCCCC1 (stereo not drawn) | -14 | -6 | 59* | 3 | 11 | 11 | -1 | 21
COc1ccc(C(=O)NCC(C)(C)CNC(=O)c2ccc(OC)cc2)cc1 | -2 | 1 | 2 | -2 | 2 | -26 | · | ·
O=C(Nc1ccc(Oc2ccccc2)cc1)c1ccc2sc([C@H]3C[C@H](O)[C@@H](CO)O3)nc2c1 | · | -20 | 74* | 5 | · | · | -22 | 46*
Cc1c(C(=O)NCc2ccc(Cl)c(Cl)c2)sc(=O)n1Cc1ccc(S(=O)(=O)N(C)C)cc1 | · | -6 | 38* | -20 | · | · | 3 | 16
COc1cccc(CN(C)C(=O)c2cccc(S(=O)(=O)N3CCN(c4ccccc4)CC3)c2)c1OC | · | -16 | 52* | -17 | 23 | · | -1 | 21
Fc1ccc(-n2cc(-c3ccccc3)[n+]3c2SCC3)cc1 | -4 | -8 | 17 | -2 | 46 | 2 | · | ·
COc1cc(OC)c(OC)cc1CNc1cc(C)ccc1OC | -41 | -16 | 39* | · | -13 | -13 | 7 | 18
CCOC(=O)C1CCCN(C(=O)COC(=O)c2cc(=O)c3ccccc3o2)C1 (stereo not drawn) | -10 | 7 | -6 | · | 3 | -1 | · | ·
O=C(COC(=O)C12CC3CC(CC(O)(C3)C1)C2)Nc1ccc(Cl)cc1F | -4 | -5 | -41 | -4 | -5 | -56 | · | ·
C=CCOc1ccc(CN(C)C(=O)CNC(=O)c2ccc(-c3ccccc3)cc2)cc1 | -25 | -7 | 47* | · | -10 | 1 | 1 | 36
N#Cc1c(NC(=O)c2ccccc2)sc2c1CCC2 | -250 | -6 | -41 | -2 | -109 | -59 | · | ·
CCOc1cccc(-c2c(C(=O)N/N=C(\C)c3ccncc3)nnn2-c2nonc2N)c1 | -14 | 10 | -8 | · | -2 | 7 | · | ·
OCCN(CCO)CC(O)COc1ccc(C23CC4CC(CC(C4)C2)C3)cc1 (stereo not drawn) | · | 5 | 87* | · | 18 | · | 62* | 72*
CCOC(=O)c1cnc(-n2nc(C)cc2C)nc1NCCc1ccccc1 | -27 | 61* | 48* | -61 | 29 | -6 | -12 | 10
COc1ccc(C(=O)CSc2nnc(Cn3cnc4ccccc43)o2)cc1 | -37 | -11 | 60* | -16 | 1 | 32 | 5 | 41*
Nc1ccc2c(c1)OC1(CCCC1)O2 | -6 | -8 | 65* | 8 | 24 | 0 | -10 | 11
O=C(Nc1cccc(C(F)(F)F)c1)c1ccc2sc([C@H]3C[C@H](O)[C@@H](CO)O3)nc2c1 | · | 4 | 58* | -2 | · | · | 3 | 24
